Results from PubChem BioAssay AID1159580 (chemical genetic matrix, 2015).
The whole screen tested about 5,500 compounds, of which about 2,000 (36%) were called active. Not shown: some 18% with an inconclusive outcome. No stated cut-off is given here; in the data, active means normalized growth mostly below about 0.91 (no sharp cut-off); inconclusive means no clear call, values can overlap the other calls; inactive means mostly above about 0.92. This is one part of the list.

Test: chemical genetic growth profiling, strain panel (AID 1159580);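 further: tested at 20 µM; growth read once vehicle control cultures reached saturation at 30 °C; 1 = growth at the plate median or of vehicle wells; lower values mean less growth of the strain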
Conditions: S. cerevisiae deletion strains, growth OD

Measured: normalized growth

CNNC
inactive: locus YAL013W, strain DEP1, active compounds read low 1.01 | locus YAL021C, strain ccr4, active compounds read low 1.01 | locus YAL026C, strain drs2, active compounds read low 1.02 | locus YAL030W, strain snc1, active compounds read low 1.02 | locus YBL061C, strain skt5, active compounds read low 1 | locus YBR009C, strain hhf1, active compounds read low 1.01 | locus YBR021W, strain FUR4, active compounds read low 1.04 | locus YBR023C, strain chs3, active compounds read low 1 | locus YBR171W, strain sec66, active compounds read low 0.995 | locus YBR229C, strain ROT2, active compounds read low 1.01 | locus YBR231C, strain swc5, active compounds read low 1.01 | locus YBR279W, strain paf1, active compounds read low 1.02 | locus YCL011C, strain gbp2, active compounds read low 1.01 | locus YCL016C, strain dcc1, active compounds read low 1.04 | locus YCL029C, strain bik1, active compounds read low 1.01 | locus YCL069W, strain vba3, active compounds read low 1.01 | locus YCR088W, strain abp1, active compounds read low 1.01 | locus YDL005C, strain med2, active compounds read low 0.987 | locus YDL035C, strain GPR1, active compounds read low 1.02 | locus YDL040C, strain nat1, active compounds read low 1 | locus YDL074C, strain BRE1, active compounds read low 1.07 | locus YDL101C, strain DUN1, active compounds read low 1.03 | locus YDL134C, strain PPH21, active compounds read low 1.02 | locus YDL185W, strain tfp1, active compounds read low 1.01 | locus YDL192W, strain arf1, active compounds read low 0.995 | locus YDR001C, strain nth1, active compounds read low 1.02 | locus YDR069C, strain doa4, active compounds read low 1.02 | locus YDR101C, strain arx1, active compounds read low 0.989 | locus YDR137W, strain rgp1, active compounds read low 1.04 | locus YDR150W, strain NUM1, active compounds read low 1 | locus YDR159W, strain sac3, active compounds read low 0.991 | locus YDR162C, strain NBP2, active compounds read low 1.03 | locus YDR195W, strain ref2 0.981 | locus YDR297W, strain sur2, active compounds read low 1 | locus YDR318W, strain mcm21, active compounds read low 0.997 | locus YDR334W, strain swr1, active compounds read low 1.01 | locus YDR335W, strain msn5, active compounds read low 1.01 | locus YDR388W, active compounds read low 0.994 | locus YDR392W, strain spt3, active compounds read low 1.01 | locus YDR502C, strain sam2, active compounds read low 1.01 | locus YEL003W, strain gim4, active compounds read low 1.01 | locus YEL037C, strain rad23, active compounds read low 1.02 | locus YEL061C, strain CIN8 (second series), active compounds read low 1.01 | locus YEL061C, strain CIN8, active compounds read low 1.01 | locus YER015W, strain faa2, active compounds read low 1.01 | locus YER016W, strain bim1, active compounds read low 1.01 | locus YER110C, active compounds read low 0.996 | locus YER111C, strain swi4, active compounds read low 1 | locus YER155C, strain BEM2 (second series), active compounds read low 1.04 | locus YER155C, strain BEM2, active compounds read low 1.03 | locus YER167W, strain BCK2, active compounds read low 1.02 | locus YFR010W, strain ubp6, active compounds read low 0.993 | locus YGL078C, strain dbp3, active compounds read low 1 | locus YGL086W, strain mad1, active compounds read low 1.01 | locus YGL167C, strain pmr1, active compounds read low 0.998 | locus YGL173C, strain kem1, active compounds read low 0.987 | locus YGL227W, strain vid30, active compounds read low 1.01 | locus YGL240W, strain doc1, active compounds read low 0.995 | locus YGL248W, strain PDE1, active compounds read low 1.02 | locus YGL253W, strain hxk2, active compounds read low 1 | locus YGR078C, strain PAC10, active compounds read low 1.04 | locus YGR135W, strain pre9, active compounds read low 1.01 | locus YGR229C, strain SMI1, active compounds read low 1.02 | locus YGR252W, strain gcn5, active compounds read low 0.955 | locus YHR013C, strain ard1, active compounds read low 1.02 | locus YHR027C, strain rpn1, active compounds read low 1.02 | locus YHR030C, strain SLT2, active compounds read low 1.02 | locus YHR079C, strain IRE1 (second series), active compounds read low 1 | locus YHR094C, strain hxt1, active compounds read low 0.998 | locus YHR129C, strain ARP1, active compounds read low 1.02 | locus YHR142W, strain chs7, active compounds read low 1.04 | locus YHR200W, strain rpn10, active compounds read low 1 | locus YIL066C, strain RNR3, active compounds read low 1.01 | locus YIL073C, strain SPO22, active compounds read low 0.998 | locus YIL125W, strain kgd1, active compounds read low 0.99 | locus YIR030C, strain dcg1, active compounds read low 1.01 | locus YJL092W, strain hpr5, active compounds read low 1.03 | locus YJL095W, strain BCK1 (second series), active compounds read low 1.01 | locus YJL095W, strain BCK1, active compounds read low 1.05 | locus YJL115W, strain asf1, active compounds read low 0.994 | locus YJL129C, strain trk1, active compounds read low 1.01 | locus YJL134W, strain LCB3, active compounds read low 1.02 | locus YJL154C, strain vps35, active compounds read low 1.02 | locus YJL164C, strain tpk1, active compounds read low 0.996 | locus YJL166W, strain qcr8, active compounds read low 0.997 | locus YJL168C, strain set2, active compounds read low 1 | locus YJL187C, strain SWE1 (second series), active compounds read low 1.02 | locus YJR043C, strain POL32, active compounds read low 0.998
